Among all 1,400 compounds or so, about 380 (27%) were called active.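 The calls were made as follows: active = mean inhibition above 50% across duplicate retests at 10 µM; inactive = the rest.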 This is one part of the list.

The assay can be described thus: inhibition of NALP1/ASC/caspase-1 reporter signal in yeast, confirmation, NALP1 inhibitor project, S. cerevisiae, luminescence, single concentration (AID 488841).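 Also: plate controls were DMSO in galactose medium for no effect and cells in plain SD medium for full effect.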 The settings on record: S. cerevisiae NALP1/ASC/Caspase-1 reporter, beta-gal luminescence; at 10 µM; hits give high values.
Consider `CC(C)c1nc2sc3c(=O)[nH]c(=S)[nH]c3c2c2c1CCC2`, for which the inhibition was 30.2% (inactive).
On to `COc1ccccc1C(=O)Nc1ccc(OCc2nnc3c4ccccc4c(C)nn23)cc1`, for which the inhibition was 36.5% (inactive).
Turning to `O=C(Nc1ccc2nc3ccccc3nc2c1)c1ccccc1`, the inhibition is 70.2% (active).
Consider `Cc1[nH]c2ccccc2c1C(=O)CSc1nc2ncc(Cl)cc2[nH]1`, for which the inhibition was 25.4% (inactive).
The same measure for `Cc1cccc(/C=C/C(=O)c2ccc(NC3=NCCCS3)cc2)c1`: 62% (active); for `CCOC(=O)N/N=C/c1ccc(N(CC)CC)cc1O`: 52.4% (active).
Turning to `O=C(CN1CCCCC1)Nc1nc(-c2ccc(F)c(F)c2)cs1`, the inhibition was 43.3% (inactive).
`O=C(/C=C/c1cccs1)c1cc(Br)ccc1OC(=O)N1CCOCC1`: the inhibition was 28.1% (inactive).
In the case of `NC(=S)N/N=C/c1coc2c(ccc3ccccc32)c1=O`, the inhibition was 34.1% (inactive).
`Cc1cccc(N/C=C/C(=C(C#N)C#N)N(C)C)c1`: the inhibition was 30.9% (inactive).
Regarding `CSc1ccc(S(=O)(=O)NCc2ccc(C)cc2)cc1`, the inhibition is 38.7% (inactive).
On to `Cc1cc(N2CCOCC2)ccc1/C=C\[N+](=O)[O-]`, for which the inhibition is 41.6% (inactive).
Then `CCCc1cc(C(=O)Nc2c(C)n(C)n(-c3ccccc3)c2=O)no1`, with 23.7% (inactive); and `CCN(CC)C1CC(=O)N(c2cccc(C)c2)C1=O` (centres undefined), with 57.5% (active); and `Cn1ncc(S(=O)(=O)Cc2ccccc2)c(Cl)c1=O`, with 21.1% (inactive).
As for `Cc1[nH]n(-c2ccccc2)c(=O)c1C(C[N+](=O)[O-])c1ccc(Cl)cc1` (centres undefined), the inhibition is 77.5% (active).
With `Cc1c(C(=O)N2CCOCC2)[nH]c2ccc(OCc3ccccc3)cc12`, the inhibition is 29.4% (inactive).
For `COc1cc(/C=C/C(=O)Nc2ccc(C)cc2)cc(OC)c1OC`, the inhibition was 33.6% (inactive).
In the case of `COCCCN(CCCN)Cc1ccco1`, the inhibition is 73.2% (active).
Turning to `O=C(CN1CCN(c2ccccc2)CC1)Nc1ccc2c(c1)CCC2`, the inhibition was 22.7% (inactive).
The same measure for `Cc1ccc(S(=O)(=O)N[C@@H](Cc2ccccc2)C(=O)CCl)cc1`: -1.6% (inactive); for `COC(=O)/C=C/C(=O)N1CCN(c2cccc(Cl)c2)CC1`: 54.7% (active).
Turning to `S=c1[nH]nc(-c2ccco2)n1/N=C/c1cccc(Cl)c1Cl`, the inhibition was 56% (active).
For the compound `O=C1c2ccccc2C(=O)c2cc(NC(=O)C3CC3)ccc21`, the inhibition is 44% (inactive).
Turning to `CS(=O)(=O)N(CC(=O)Nc1ccccc1Sc1ccccc1)C1CCCCC1`, the inhibition is -0.35% (inactive).
For `COCc1cc(=O)[nH]c(/N=C(\N)Nc2cccc(C)c2)n1`, the inhibition is 21.6% (inactive).
With `CC(C)(C)c1cc(C(=O)O)n[nH]1`, the inhibition was -1.95% (inactive).
Turning to `CN(C)c1ccc(N2C(=O)CC(Sc3ccccc3C(=O)O)C2=O)cc1` (centres undefined), the inhibition was 24.6% (inactive).
Consider `Cc1ccc(-n2c(Cl)c(Cl)nc(Cl)c2=O)cc1`, for which the inhibition is 100% (active).
Consider `Cc1nc2c(=O)n(C)c(=O)n(C)c2nc1Cl`, for which the inhibition is 36.3% (inactive).
With `CCCCCCNc1nc(NCc2ccco2)nc(OCC)n1`, the inhibition is 52.5% (active).
On to `Cc1ccc(/C=N/Nc2ccnc3cc(Cl)ccc23)c(C)c1`, for which the inhibition is 38.3% (inactive).
Then `Cc1cccc(OCCCSc2nc3ccc(C)cc3[nH]2)c1`, with 56.4% (active); and `COc1ccc(C2=NN3C(=O)c4c(ccc(OC)c4OC)C3C2)cc1` (centres undefined), with 37.6% (inactive).
Take `Cc1[nH][nH]c(=O)c1C(c1ccc(-c2ccc(Cl)c(Cl)c2)o1)c1c(C)[nH][nH]c1=O`: the inhibition was 24.6% (inactive).
For `C=CCn1c(CNC(=O)c2cccs2)nnc1SCC(=O)Nc1ccc(C(=O)O)cc1`, the inhibition was 24.2% (inactive).
Consider `CN1CCN(S(=O)(=O)c2ccc(Br)c3nsnc23)CC1`, for which the inhibition was 19.9% (inactive).
`CCOc1ccc(/C=C/C(=O)c2ccccc2)cc1OC`: the inhibition was 53.2% (active).
Then `COc1ccccc1C(=O)Nc1nc2nc(-c3ccccc3)cc(=O)n2[nH]1`, with 22.9% (inactive); and `O=C(c1ccc2c(Cl)c3c(nc2c1)CCCC3)N1CCN(c2ccc(F)cc2)CC1`, with 64.8% (active); and `COCCCNCCOc1cc(C(C)C)ccc1C`, with 30.8% (inactive).
In the case of `N=c1ccn(Cc2ccc(Cl)cc2Cl)cc1`, the inhibition is 35.2% (inactive).
As to `CC1=CC(C)(C)Nc2ccc(OC(=O)C(C)N3C(=O)c4ccccc4C3=O)cc21` (centres undefined), the inhibition was 32.8% (inactive).
The same measure for `CCCSc1ccc2nc(-c3ccccc3)cn2c1`: 75.4% (active); for `CCOc1ccc(OCCCCn2ccnc2)cc1`: 34.5% (inactive); for `COc1ccc(/C=C/C(=O)Nc2ccc3c(c2)CCC3)cc1OC`: 79.2% (active).
Consider `Cc1nc([N+](=O)[O-])c(Br)n1CC(=O)c1ccc(Cl)cc1`, for which the inhibition is 37.6% (inactive).
The same measure for `COc1ccc(-c2csc(N3C(=O)C4C5c6ccccc6C(c6ccccc65)[C@@H]4C3=O)n2)cc1` (some centres undefined): 45.8% (inactive); for `CCCOc1ccc(C(=O)C(CN2CCCC2)c2ccccc2)cc1` (centres undefined): 50.8% (active).
On to `Cc1cc(Cl)c(OCCCCN2CCOCC2)c(Br)c1`, for which the inhibition is 40.9% (inactive).
As for `Cc1ccc(N/C=C/C(=O)C(C)(C)C)c(O)c1`, the inhibition is 31.6% (inactive).
The same measure for `O=C(NCCCN1CCc2ccccc2C1)Nc1ccc(Br)cc1`: 25.1% (inactive); for `O=C(c1ccccc1)c1c2c(cc3sc4ccccc4[n+]13)-c1cccc3cccc-2c13`: 35.5% (inactive); for `CCN1/C(=C/c2ccc3cc(C)ccc3[n+]2CC)Sc2ccccc21`: 101% (active).
Take `O=C(N/N=C/c1cccc(F)c1)c1c(O)c2ccccc2[nH]c1=O`: the inhibition was 31.5% (inactive).
Take `COc1cc(CNC2CCCCCCC2)cc(Br)c1OCC#N`: the inhibition was 38.8% (inactive).
The same measure for `CCN(CC)c1ccc(NC(=O)Cn2cc3c(n2)CCC(C)C3)c(C)c1` (centres undefined): 50.9% (active).
On to `O=C(NCc1cccnc1)C1CCN(S(=O)(=O)c2cccnc2)CC1`, for which the inhibition is 33.3% (inactive).
On to `O=C(Nc1ccc(F)cc1)c1cccnc1N1CCCCC1`, for which the inhibition was 34.8% (inactive).
In the case of `C#CCOc1c(Br)cc(/C=N/O)cc1OCC`, the inhibition was -19.1% (inactive).
In the case of `CC(/C=N/NC(=O)CSc1ccccn1)=C\c1ccc(C(C)C)cc1`, the inhibition was 26.2% (inactive).
Turning to `CCCNC(=O)c1cc2c3ccccc3n(C)c2s1`, the inhibition was 69.2% (active).
For `O=[N+]([O-])c1ccc(O)c2ncccc12`, the inhibition was 93.5% (active).
For `CCCC(=O)c1ccc(-c2ccccc2)cc1`, the inhibition is 52.4% (active).
On to `Cc1sc(NC(=O)c2cc3ccccc3oc2=O)c(C(=O)OC(C)C)c1-c1ccccc1`, for which the inhibition is 28.5% (inactive).
For the compound `Cc1ccc2nc(Cl)c(C3CC(c4cccs4)=NN3C(=O)CCCC(=O)O)cc2c1` (centres undefined), the inhibition is 33.7% (inactive).
Turning to `CCCSc1nnc(C(C)C)n1N`, the inhibition is 21.8% (inactive).
For the compound `COc1cc(OC)c(-c2nnc(-c3ccc(OC)c(OC)c3OC)o2)cc1OC`, the inhibition was 31.9% (inactive).
For `O=C(O)CC1NC(=S)N(c2ccccc2)C1=O` (centres undefined), the inhibition is 29.9% (inactive).
Turning to `COc1ccc(OCC#CCNC(C)(C)C)cc1`, the inhibition was 33.4% (inactive).
Then `CC(C)OC(=O)COc1ccc(-c2ccccc2)cc1`, with 25.2% (inactive).
The same measure for `CC(C)(C)OC(=O)NCCCCCc1nnc(SCc2ccccc2)o1`: 56.6% (active).
The same measure for `CC(=O)c1c(C)oc2c1C(=O)c1ccccc1C2=O`: 35.8% (inactive).
Take `CSc1nnc(-c2cc3c(s2)-c2ccccc2CC3)o1`: the inhibition was 56.6% (active).
In the case of `COc1ccc(CCNC(=O)c2sc3cc(C)ccc3c2Cl)cc1`, the inhibition is 35.8% (inactive).
Then `CCOC(=O)c1ccc(N2C(=O)C=CC2=O)cc1`, with 89% (active).
Take `CSC1=N/C(=C\c2cccnc2)C(=O)N1c1ccccc1`: the inhibition was 30.7% (inactive).
For the compound `Cc1cc(OCCN2CCCC2)cc(C(C)C)c1`, the inhibition was 34.4% (inactive).
With `O=C(Nc1ccc(-c2nc3ccccc3s2)cc1)C1=COCCO1`, the inhibition is 25.9% (inactive).
With `CCOC(=O)C(=O)C1=C(N2CCOCC2)/C(=C\c2ccc(F)cc2)CC1`, the inhibition was 33.4% (inactive).
With `Cc1cc(Br)ccc1OCCn1ccnc1`, the inhibition is 43% (inactive).
`CCOC(=O)c1c(C)[nH]c(C(=O)COC(=O)c2oc3ccccc3c2C)c1C`: the inhibition is 23.3% (inactive).
Then `Cc1nc2ccc(NC(=O)c3cc([N+](=O)[O-])cc([N+](=O)[O-])c3Cl)cc2s1`, with 40.5% (inactive); and `CC1=C(C)/C(=N\OS(=O)(=O)c2ccc(C)cc2)C=CC1=O`, with 79.5% (active).
The same measure for `COc1cc(/C=C(\NC(C)=O)C(=O)Nc2cccc(O)c2)ccc1OC(C)=O`: 28.1% (inactive).
Regarding `CCOC(=O)c1cccnc1SCC(=O)NCc1ccccc1`, the inhibition was 41.5% (inactive).
On to `Cc1ccnc(NS(=O)(=O)c2ccc(NC(=O)CSc3nc(-c4ccccc4)cc(=O)[nH]3)cc2)n1`, for which the inhibition was 12.6% (inactive).
As to `Cc1ccc(NCC(=O)Nc2c(C)n(C)n(-c3ccccc3)c2=O)cc1S(=O)(=O)N(C)C`, the inhibition was 15.9% (inactive).
Turning to `Cc1ccsc1/C=N/n1c(-c2ccccn2)n[nH]c1=S`, the inhibition is 37.9% (inactive).
Regarding `COc1cccc(N2CCN(C3CCCC(C)C3)CC2)c1` (centres undefined), the inhibition was 25.3% (inactive).
Take `Cc1oc(C(=O)O)cc1COc1ccc2c3c(c(=O)oc2c1)CCC3`: the inhibition was 14.6% (inactive).
`Cc1[nH][nH]c(=O)c1C(c1c(C)[nH][nH]c1=O)c1cn(Cc2ccc(Cl)c(Cl)c2)c2ccccc12`: the inhibition is 35.5% (inactive).
The same measure for `Cc1nc(NC(=O)CCc2ccccc2)ccc1Br`: 64% (active).
Then `CCOC(=O)c1cnc2ccccc2c1Nc1cc(C(=O)O)ccc1C`, with 26.6% (inactive); and `Cc1ccccc1Cn1c(=N)n(CC(=O)c2ccc([N+](=O)[O-])cc2)c2ccccc21`, with 49.5% (inactive); and `O=S(=O)(/C=C/c1ccccc1)NC1CCCCCCC1`, with 61.6% (active).
Then `Oc1ccc2ccccc2c1CN1CCN(c2ccccc2)CC1`, with 33.5% (inactive); and `CCOc1ccc(NC2=C(OC)C(=O)c3ccccc3C2=O)cc1`, with 39.5% (inactive); and `CCOC(=O)N1CCN(CC(O)COc2ccccc2C(C)(C)C)CC1` (centres undefined), with 42.4% (inactive).
Regarding `c1csc(CNc2nc3ccccc3n2CCN2CCOCC2)c1`, the inhibition was 33.5% (inactive).
Take `Cc1ccc(/C(N)=N/OC(=O)c2cccs2)cc1`: the inhibition was 57.2% (active).
As to `O=S(=O)(NC1CCCCC1)c1ccc(F)c2ccccc12`, the inhibition was 51.6% (active).
With `COC(=O)c1c(NC(NC(=O)C(C)C)C(Cl)(Cl)Cl)sc2c1CCC2` (centres undefined), the inhibition was 21% (inactive).
`CS/C(=N\S(=O)(=O)c1cccs1)Nc1ccc(Br)cc1F`: the inhibition was 52% (active).

As a reminder, the inhibition is the relative decrease from the control value, in per cent.

(Values after PubChem BioAssay AID488841 (Sanford-Burnham Center for Chemical Genomics, 2010).)
